Where a name gives a salt, the structure may show the parent alone. ± gives the standard deviation of the averaged measurements.
How the values were obtained:
ES2 = experiment: cell viability relative to DMSO control (MTS) (fraction of DMSO control); higher = more viable cells / less growth inhibition; conditions: 10 µM; 48 h
How it was run: (§1)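 A 367-compound […] library was tested at a final concentration of 10 µM on TOV-21G and ES2 clear cell carcinoma cells (5000 cells per well, 96-well plates, pre-grown 24 h), with control wells receiving vehicle only. Following 48 h of exposure, CellTiter 96 AQueous One Solution was used as the manufacturer directs. This MTS assay gives cell viability as a fraction of the vehicle control.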

TOV-21G = experiment: as above; conditions: 10 µM; 48 h
How it was run: as §1

| SMILES | cell viability (ES2) | cell viability (TOV-21G) |
| --- | --- | --- |
| CN(Cc1cnc2nc(N)nc(N)c2n1)c1ccc(C(=O)N[C@@H](CCC(=O)O)C(=O)O)cc1 [Methotrexate] | 1.16 | 0.872 |
| CC(C)C(C(=O)O)N1C(=O)C(=Cc2ccc(Br)cc2)SC1=S (centres undefined) | 1.11 | 1.16 |
| C[C@H](NC(=O)/C(C#N)=C/c1cccc(Br)n1)c1ccccc1 | 0.347 | 0.392 |
| O=Nc1c(-c2c(O)[nH]c3cc(Br)ccc23)[nH]c2ccccc12 [GSK-3 inhibitor IX] | 0.643 | 0.36 |
| c1ccc2c(-c3cnn4cc(-c5ccc(N6CCNCC6)cc5)cnc34)ccnc2c1 | 0.267 | 0.344 |
| Nc1cccc(-c2cc3c(Oc4cccc(O)c4)ncnc3[nH]2)c1 | 0.586 | 1.03 |
| CCN(CC)CCNC(=O)c1c(C)[nH]c(/C=C2\C(=O)Nc3ccc(F)cc32)c1C [sunitinib malate] | 0.439 | 0.555 |
| CC(C)C(=O)Nc1ccc([N+](=O)[O-])c(C(F)(F)F)c1 [Flutamide] | 0.917 | 1.09 |
| CS(=O)(=O)Nc1ccc([N+](=O)[O-])cc1OC1CCCCC1 | 0.933 | 1.02 |
| COc1cc2/c(=N/c3ccc(Br)cc3F)nc[nH]c2cc1OCC1CCN(C)CC1 [Vandetanib] | 0.577 | 0.436 |
| Cc1cn(-c2cc(NC(=O)c3ccc(C)c(Nc4nccc(-c5cccnc5)n4)c3)cc(C(F)(F)F)c2)cn1 [nilotinib] | 0.751 | 0.709 |
| O=C(O)c1ccccc1Nc1ccccc1 [N-phenylanthranilic acid] | 1.02 | 0.995 |
| Nc1ncn([C@@H]2O[C@H](CO)[C@@H](O)[C@H]2O)c(=O)n1 [Azacytidine] | 0.664 | 0.779 |
| CCCCC[C@H](CC(=O)NO)C(=O)N[C@H](C(=O)N1CCC[C@H]1CO)C(C)C [Actinonin] | 1 | 0.848 |
| COc1ccc(Cl)cc1C(=O)NCCc1ccc(S(=O)(=O)NC(=O)NC2CCCCC2)cc1 [Glibenclamide] | 0.829 | 0.958 |
| Cc1c2oc3c(C)ccc(C(=O)N[C@@H]4C(=O)N[C@H](C(C)C)C(=O)N5CCC[C@H]5C(=O)N(C)CC(=O)N(C)[C@@H](C(C)C)C(=O)O[C@@H]4C)c3nc-2c(C(=O)N[C@@H]2C(=O)N[C@H](C(C)C)C(=O)N3CCC[C@H]3C(=O)N(C)CC(=O)N(C)[C@@H](C(C)C)C(=O)O[C@@H]2C)c(N)c1=O [Actinomycin D] | 0.584 | 0.456 |

| SMILES | cell viability (ES2) | cell viability (TOV-21G) |
| --- | --- | --- |
| Cc1nc2c(O)cccc2c(=O)[nH]1 | 1.04 | 0.856 |
| C[C@]1(c2nc3c(C(N)=O)cccc3[nH]2)CCCN1 [ABT-888 (Veliparib)] | 0.897 | 0.892 |
| C1=Cc2nc1cc1nc(c(-c3ccccc3)c3ccc(cc4ccc([nH]4)c2-c2ccccc2)[nH]3)C=C1 | 0.908 | 1.19 |
| Nc1nc2c(nc(Sc3ccc(Cl)cc3)n2C2O[C@@H]3CO[P+](O)(S)OC3[C@@H]2O)c(=O)[nH]1 (some centres undefined) | 1.02 ± 0.17 | 0.856 ± 0.084 |
| COc1cc(Nc2ncc3c(n2)-c2ccc(Cl)cc2C(c2c(F)cccc2OC)=NC3)ccc1C(=O)O | 0.769 | 0.619 |
| O=Nc1c(-c2c(O)[nH]c3ccccc23)[nH]c2ccccc12 [indirubin-3'-monoxime] | 0.696 | 0.491 |
| C[n+]1ccc(-c2c3nc(c(-c4cc[n+](C)cc4)c4ccc([nH]4)c(-c4cc[n+](C)cc4)c4ccc([nH]4)c(-c4cc[n+](C)cc4)c4nc2C=C4)C=C3)cc1 | 0.933 | 0.79 |
| OC[C@H]1NC[C@H](O)[C@@H](O)[C@@H]1O [Deoxynojirimycin] | 1.02 | 1.19 |
| O=C(Cc1ccccc1)Nc1c2c(nc3ccccc13)N(Cc1ccccc1)CC2 | 0.96 | 0.839 |
| CN(C)c1ccccc1CN1CCCN(Cc2ccccc2N(C)C)C1c1ccncc1 | 0.853 | 0.229 |
| CNC(=N)NCCC[C@H](N)C(=O)O | 0.909 | 0.974 |
| CCOC(=O)C1=C(C)NC(=S)NC1c1cccc(O)c1 (centres undefined) [Monastrol] | 0.884 | 0.853 |
| CN(C)S(=O)(=O)c1ccc2c(c1)/C(=C/c1cc3c([nH]1)CCCC3)C(=O)N2 | 1.03 | 0.891 |
| c1cc(CN2CCCNCCNCCCNCC2)ccc1CN1CCCNCCNCCCNCC1 [AMD3100 octahydrochloride] | 1.4 | 1.38 |
| COc1c(C=O)c(O)cc2c1C(=O)c1ccccc1C2=O [Damnacanthal] | 1.05 ± 0.021 | 0.974 ± 0.19 |
| CO[C@H]1C[C@@H]2CC[C@@H](C)[C@@](O)(O2)C(=O)C(=O)N2CCCC[C@H]2C(=O)O[C@H]([C@H](C)C[C@@H]2CC[C@@H](OC(=O)C(C)(CO)CO)[C@H](OC)C2)CC(=O)[C@H](C)/C=C(\C)[C@@H](O)[C@@H](OC)C(=O)[C@H](C)C[C@H](C)/C=C/C=C/C=C/1C [temsirolimus] | 0.824 | 0.516 |
